In the library only some 1.5% were active in any assay of this set; here they are far more common.
B2AR ag = activates human beta-2 adrenergic receptor causing internalization; P07550; Am2.2-beta2AR cells, FAP receptor internalization, flow cytometry; response, % (concentration not given with the values); 340,000 tested, 0.43% active; AID 504454;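 active means response above a set limit, near 3 SD of response in nonfluorescent compounds, cut at about 42% in these data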
ABHD5-PLIN5 inh = ABHD5-PLIN5 protein interaction inhibition; Split G. princeps luciferase complementation, luminescence, 4 h; AID 602281; Q00G26+Q8WTS1; inhibition, % at 4 µM; 360,000 tested, 0.78% active;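 active means inhibition above the mean inhibition across every tested compound plus 3 SD, cut at about 22% in these data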;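 further: 0% = DMSO only wells and the 100% control is not disclosed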
NOD2-RIPK2 inh = NOD2-RIPK2 protein interaction inhibition. O43353. CHO BLA complementation NOD2-RIPK2, CCF4 ratio. inhibition, % at 4.98 µM. 360,000 tested, 0.38% active. AID 624267; in the data active means inhibition above about 21%;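 further: 0% = vehicle only and 100% = reference blocker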
NTR1 agonist = NTR1 (human) agonism; P30989; NTR1-U2OS beta-arrestin-GFP spot imaging, agonist mode; activation, % at 20 µM; 330,000 tested, 0.17% active; AID 493036;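 active means activation at or above 40% of the spot to cytoplasm intensity ratio, with at least 20 cells analyzed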;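 further: 0% = DMSO without peptide and 100% = 100 nM NTR1 peptide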
TLR4 MyD88 comp = blocks binding of human TLR4 to MyD88 | O00206+Q99836 | HeLa CL3-4 TLR4/MyD88 BLA complementation, FRET ratio | inhibition, % at 8.4 µM | 200,000 tested, 0.18% active; in the data active means inhibition above about 25%;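 further: 0% = vehicle and 100% = reference inhibitor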
Target sequence (O00206 whole entry, looked up): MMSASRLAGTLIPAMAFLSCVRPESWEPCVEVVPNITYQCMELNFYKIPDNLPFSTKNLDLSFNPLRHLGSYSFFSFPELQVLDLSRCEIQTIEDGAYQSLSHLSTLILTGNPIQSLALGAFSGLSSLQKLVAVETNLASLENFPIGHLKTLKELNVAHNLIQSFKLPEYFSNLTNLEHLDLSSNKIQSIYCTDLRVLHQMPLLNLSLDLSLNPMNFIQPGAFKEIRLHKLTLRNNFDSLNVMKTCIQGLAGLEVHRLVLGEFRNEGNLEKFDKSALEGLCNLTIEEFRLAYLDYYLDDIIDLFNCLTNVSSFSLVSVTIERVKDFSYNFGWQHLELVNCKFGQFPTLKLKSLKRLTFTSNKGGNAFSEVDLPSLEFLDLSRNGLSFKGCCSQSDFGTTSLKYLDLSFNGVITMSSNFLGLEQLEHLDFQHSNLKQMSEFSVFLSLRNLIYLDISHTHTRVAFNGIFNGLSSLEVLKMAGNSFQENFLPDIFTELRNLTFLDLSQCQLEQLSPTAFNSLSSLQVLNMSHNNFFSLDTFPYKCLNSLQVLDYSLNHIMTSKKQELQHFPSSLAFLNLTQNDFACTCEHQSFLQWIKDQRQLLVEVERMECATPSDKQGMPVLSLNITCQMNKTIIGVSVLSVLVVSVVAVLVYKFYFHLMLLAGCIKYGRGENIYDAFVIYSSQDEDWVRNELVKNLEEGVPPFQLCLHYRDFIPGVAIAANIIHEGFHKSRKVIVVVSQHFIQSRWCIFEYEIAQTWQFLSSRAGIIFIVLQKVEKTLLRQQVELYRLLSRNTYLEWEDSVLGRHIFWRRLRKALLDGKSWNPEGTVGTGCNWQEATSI
Target sequence (Q99836 whole entry, looked up): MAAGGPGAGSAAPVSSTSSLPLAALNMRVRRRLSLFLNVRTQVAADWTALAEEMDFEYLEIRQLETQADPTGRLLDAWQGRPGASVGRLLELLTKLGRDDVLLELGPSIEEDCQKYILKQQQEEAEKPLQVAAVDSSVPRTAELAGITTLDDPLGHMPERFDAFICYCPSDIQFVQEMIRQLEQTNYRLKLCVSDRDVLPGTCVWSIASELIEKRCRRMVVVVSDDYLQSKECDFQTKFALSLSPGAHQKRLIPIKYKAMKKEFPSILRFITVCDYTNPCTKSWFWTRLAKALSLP
TLR9-MyD88 inh = inhibitors of human TLR9-MyD88 binding; Q9NR96+Q99836; CHO BLA complementation TLR9-MyD88, CCF4 FRET ratio; inhibition, % at 4.98 µM; 340,000 tested, 0.21% active; AID 504734;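 active means inhibition above the mean over all tested compounds plus 3 SD, cut at about 21% in these data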;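 further: 0% = DMSO only wells and 100% = clavulanate BLA inhibitor control wells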
ABHD5-PLIN5 conf = confirmation of human ABHD5-PLIN5 interaction inhibitors; shares compounds with ABHD5-PLIN5 inh; biochemical ABHD5-PLIN5 interaction, luminescence; inhibition, % at 4 µM; 2,200 tested, 67% active; in the data active means inhibition above about 23%;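 further: 0% = DMSO vehicle wells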
HNF4 counter = counter-screen for ABHD5-PLIN5 inhibitors: HNF4 split-luciferase; shares compounds with ABHD5-PLIN5 inh; HNF4 dimerization, luminescence, biochemical; inhibition, % at 4 µM; 2,200 tested, 77% active;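 active means mean inhibition across replicate wells exceeding the computed hit threshold, cut at about 13% in these data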;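 further: light from luciferase halves that rejoin when HNF4 fusion proteins dimerize; 0% = DMSO only wells and the 100% control is not given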
Active calls of the source: *.

For CCC[C@@H](CN1CCC[C@H]1CN1C(N)=NC[C@@H]1Cc1ccccc1)N1C[C@@H](Cc2ccccc2)N(CCc2ccc(Cl)c(Cl)c2)C1=N the results were B2AR ag -3, ABHD5-PLIN5 inh 29*, NOD2-RIPK2 inh -2, NTR1 agonist 3, TLR9-MyD88 inh 12, ABHD5-PLIN5 conf 11 and HNF4 counter -2.
For COc1cccc(-c2sc3ccccc3c2-c2ccc(OCCN3CCCCC3)cc2)c1 the results were B2AR ag 14, ABHD5-PLIN5 inh 29*, NOD2-RIPK2 inh 4, NTR1 agonist 14, TLR9-MyD88 inh 3, ABHD5-PLIN5 conf 9 and HNF4 counter -6.
For O=C(Nc1nc2ccccc2s1)c1ccc2sc([C@H]3C[C@H](O)[C@@H](CO)O3)nc2c1 the results were ABHD5-PLIN5 inh 2 and NOD2-RIPK2 inh 7.
Screening COc1cc2cc(/C=C/C(=O)c3ccco3)c(Cl)nc2cc1OC returned B2AR ag -35, ABHD5-PLIN5 inh 38*, NOD2-RIPK2 inh 9, NTR1 agonist 1, TLR4 MyD88 comp 14, TLR9-MyD88 inh -2, ABHD5-PLIN5 conf 90* and HNF4 counter 82*.
`CCCCn1c(SCC(=O)NCc2ccco2)nnc1-c1ccoc1C` gave B2AR ag 2, ABHD5-PLIN5 inh 24*, NOD2-RIPK2 inh 9, NTR1 agonist 0, TLR4 MyD88 comp -11, TLR9-MyD88 inh 10, ABHD5-PLIN5 conf 55* and HNF4 counter 28*.
Screening N#Cc1ccc(/C=C/C(=O)c2ccccc2)cc1 returned B2AR ag 19, ABHD5-PLIN5 inh 83*, NOD2-RIPK2 inh 9, NTR1 agonist 61*, TLR9-MyD88 inh 15, ABHD5-PLIN5 conf 100* and HNF4 counter 105*.
Screening Nc1ccc2c(c1)C(=O)c1ccccc1-2 returned B2AR ag -5, ABHD5-PLIN5 inh -7, NOD2-RIPK2 inh -1, NTR1 agonist 0 and TLR9-MyD88 inh 0.
For CCc1nc(OCc2ccco2)c2sc3nc4c(cc3c2n1)COC(C)(C)C4 the results were B2AR ag 2, ABHD5-PLIN5 inh 33*, NOD2-RIPK2 inh 8, NTR1 agonist 8, TLR4 MyD88 comp 1, TLR9-MyD88 inh -3, ABHD5-PLIN5 conf 47* and HNF4 counter 74*.
`Cc1cc(NC(=O)COC(=O)COc2ccc3c4c(c(=O)oc3c2)CCC4)no1` gave B2AR ag 4, ABHD5-PLIN5 inh 2, NOD2-RIPK2 inh -3, NTR1 agonist 1, TLR4 MyD88 comp -5 and TLR9-MyD88 inh -14.
`COCCCn1cc(CN2CC(N3CCN(CCO)CC3)CS2(=O)=O)nn1` (centres undefined) gave ABHD5-PLIN5 inh -1 and NOD2-RIPK2 inh 12.
For CCOC(=O)C(=Cc1ccc(-n2ccnc2)cc1)C(=O)OCC the results were B2AR ag -2, ABHD5-PLIN5 inh 63*, NOD2-RIPK2 inh 6, NTR1 agonist 16, TLR4 MyD88 comp 3, TLR9-MyD88 inh 4, ABHD5-PLIN5 conf 88* and HNF4 counter 96*.
Screening CCOc1ccccc1/C=C/C(=O)c1ccc(Cl)cc1 returned B2AR ag 35, ABHD5-PLIN5 inh 2, NOD2-RIPK2 inh 1, NTR1 agonist 2, TLR4 MyD88 comp 4 and TLR9-MyD88 inh -2.
For O=C1Cc2ccccc2Sc2cc(OCCCN3CCCCC3)ccc21 the results were B2AR ag 4, ABHD5-PLIN5 inh 8, NOD2-RIPK2 inh 2, NTR1 agonist -1, TLR4 MyD88 comp -1 and TLR9-MyD88 inh -11.
Screening CC(=O)c1ccc2noc(-c3ccccc3)c2c1 returned B2AR ag 10, ABHD5-PLIN5 inh 28*, NOD2-RIPK2 inh -2, NTR1 agonist 0, TLR4 MyD88 comp 10, TLR9-MyD88 inh -10, ABHD5-PLIN5 conf 31* and HNF4 counter 49*.
For Cc1ccc2cc(C#N)c(NCc3ccco3)nc2c1 the results were B2AR ag -5, ABHD5-PLIN5 inh 24*, NOD2-RIPK2 inh 1, NTR1 agonist 0, TLR4 MyD88 comp 2, TLR9-MyD88 inh -5, ABHD5-PLIN5 conf 46* and HNF4 counter 61*.
Screening COc1ccc(C(=O)/C(C#N)=N/Nc2ccccc2[N+](=O)[O-])cc1 returned B2AR ag -2, ABHD5-PLIN5 inh 1, NOD2-RIPK2 inh -4, NTR1 agonist -1, TLR4 MyD88 comp 16 and TLR9-MyD88 inh -9.
For CNc1ccc(Br)cc(C(=O)/C=C/c2ccc(OC)cc2OC)c1=O the results were B2AR ag 8, ABHD5-PLIN5 inh 14, NOD2-RIPK2 inh 3, NTR1 agonist 3, TLR4 MyD88 comp 1 and TLR9-MyD88 inh -1.
Screening COc1cc(/C=C/C(=O)c2ccc([N+](=O)[O-])o2)ccc1O returned B2AR ag -25, ABHD5-PLIN5 inh 27*, NOD2-RIPK2 inh -3, NTR1 agonist -1, TLR9-MyD88 inh -6, ABHD5-PLIN5 conf 96* and HNF4 counter 94*.
Screening CC(C)Nc1nc(Nc2ccc(Cl)cc2F)c2sccc2n1 returned ABHD5-PLIN5 inh -3 and NOD2-RIPK2 inh -2.
`CSc1nnc(NC(=O)c2nc(S(=O)(=O)Cc3ccccc3)ncc2Cl)s1` gave B2AR ag 9, ABHD5-PLIN5 inh 23*, NOD2-RIPK2 inh 6, NTR1 agonist 4, TLR9-MyD88 inh -6, ABHD5-PLIN5 conf 69* and HNF4 counter 42*.
O=C1C(=O)c2c(C(=O)c3ccccc3)coc2-c2ccccc21 was read as B2AR ag 3, ABHD5-PLIN5 inh 69*, NOD2-RIPK2 inh -6, NTR1 agonist 9, TLR4 MyD88 comp 11, TLR9-MyD88 inh -2, ABHD5-PLIN5 conf 85* and HNF4 counter 45*.
For Cc1cc(C)c(C#N)c(Sc2nc(C)c([N+](=O)[O-])c(C)c2C#N)n1 the results were ABHD5-PLIN5 inh 31*, NOD2-RIPK2 inh 0, ABHD5-PLIN5 conf 36* and HNF4 counter 27*.
Screening CCCC(=O)N1CCCC1(C)C(=O)Nc1ccc(-n2cncn2)cc1 (centres undefined) returned ABHD5-PLIN5 inh -3 and NOD2-RIPK2 inh -10.
Screening O=C(/C=C/c1ccccc1)c1ccccc1 returned B2AR ag 12, ABHD5-PLIN5 inh 35*, NOD2-RIPK2 inh -7, NTR1 agonist 6, TLR4 MyD88 comp -5, TLR9-MyD88 inh 1, ABHD5-PLIN5 conf 82* and HNF4 counter 76*.
